The full list was thinned out, with hits kept by preference.
IDE exosite FP: exo-site inhibitors of human IDE, primary screen, biochemical, fluorescence anisotropy, probe displacement; Insulin-degrading enzyme (Homo sapiens), P14735; purified IDE, FL-6b probe fluorescence polarization; stronger effect = lower value; z-score at 20 µM; 17,000 compounds, 6.3% hits; AID 1259349, 2017;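 active means z-score of -3 or lower, meaning strong loss of probe binding signal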;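 further: His-tagged human IDE residues 42-1019 made in E. coli with 30 nM FL-6b probe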
Target sequence (P14735 42-1019 limits assumed): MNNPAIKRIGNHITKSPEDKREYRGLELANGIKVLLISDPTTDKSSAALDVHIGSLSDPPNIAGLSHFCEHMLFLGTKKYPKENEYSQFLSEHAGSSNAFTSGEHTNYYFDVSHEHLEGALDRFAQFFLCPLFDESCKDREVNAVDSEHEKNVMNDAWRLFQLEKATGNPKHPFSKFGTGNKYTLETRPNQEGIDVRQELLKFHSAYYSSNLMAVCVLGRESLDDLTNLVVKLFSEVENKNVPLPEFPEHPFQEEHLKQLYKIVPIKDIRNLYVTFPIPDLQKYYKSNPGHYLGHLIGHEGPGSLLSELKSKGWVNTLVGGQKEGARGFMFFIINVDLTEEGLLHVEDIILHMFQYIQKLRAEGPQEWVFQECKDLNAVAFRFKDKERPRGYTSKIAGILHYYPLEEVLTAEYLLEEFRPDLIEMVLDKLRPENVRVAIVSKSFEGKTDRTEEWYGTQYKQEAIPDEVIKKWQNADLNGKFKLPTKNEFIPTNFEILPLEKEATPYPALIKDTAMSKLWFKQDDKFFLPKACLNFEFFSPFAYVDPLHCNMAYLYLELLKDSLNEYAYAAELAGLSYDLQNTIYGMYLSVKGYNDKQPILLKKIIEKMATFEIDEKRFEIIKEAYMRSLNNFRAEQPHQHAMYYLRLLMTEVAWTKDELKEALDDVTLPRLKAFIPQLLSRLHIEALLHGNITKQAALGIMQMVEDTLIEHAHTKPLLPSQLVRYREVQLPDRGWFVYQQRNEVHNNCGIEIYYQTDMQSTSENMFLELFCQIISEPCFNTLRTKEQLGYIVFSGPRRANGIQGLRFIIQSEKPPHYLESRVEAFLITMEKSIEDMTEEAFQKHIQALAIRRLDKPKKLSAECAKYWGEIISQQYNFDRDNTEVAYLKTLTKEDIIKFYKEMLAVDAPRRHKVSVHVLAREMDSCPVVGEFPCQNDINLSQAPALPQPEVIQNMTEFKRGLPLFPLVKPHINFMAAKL
A number is an active result; n = inactive.

SMILES	IDE exosite FP
COCC#Cc1ccc([C@H]2[C@@H](CO)N3C(=O)CN(C(=O)c4ccncc4)C[C@@H]23)cc1	n
CN(C)C(=O)c1cccc(-c2ccc([C@H]3[C@@H](CO)N4CCCCN(CCC(F)(F)F)C[C@H]34)cc2)c1	n
O=C(Nc1ccccc1F)N1CCCCN2[C@H](CO)[C@H](c3ccc(C4=CCCC4)cc3)[C@@H]2C1	n
CCCC(=O)N1CCC2(CC1)CN(Cc1ccc(Cl)cc1)[C@H](CO)c1[nH]c3cc(OC)ccc3c12	-3.62
CN1CCCCN2[C@@H](CO)[C@H](c3ccc(C#Cc4ccccc4F)cc3)[C@@H]2C1	-4.4
Cc1noc(C)c1NC(=O)N[C@@H]1C=C[C@@H](CC(=O)Nc2ccc(-c3ccccc3)cc2)O[C@H]1CO	n
C/C=C/c1ccc([C@@H]2[C@H](CO)N3C(=O)CN(Cc4ccc(F)cc4)C[C@@H]23)cc1	n
O=C(Nc1ccccc1)N1CCCCN2[C@H](CO)[C@H](c3ccc(C#Cc4cccnc4)cc3)[C@@H]2C1	-4.15
CCC(=O)N1[C@H](CNC(=O)CN(C)C)[C@@H](c2ccc(C3=CCCC3)cc2)[C@@H]1CO	n
C[C@@H]1CCCCO[C@H](CN(C)C(=O)c2ccncc2)[C@H](C)CN([C@H](C)CO)C(=O)c2cc(NC(=O)CCC(F)(F)F)ccc2O1	n
C[C@H](NC(=O)C[C@H]1CC[C@@H]2[C@@H](COc3ccc(NC(=O)C4CCOCC4)cc3C(=O)N2C)O1)c1ccccc1	n
CNC[C@@H]1Oc2ccc(NS(=O)(=O)c3ccc(OC)cc3)cc2C(=O)N([C@H](C)CO)C[C@H]1C	n
C/C=C/c1ccc([C@@H]2[C@@H](CO)N3C(=O)CN(C(=O)c4ccncc4)C[C@@H]23)cc1	n
O=C(C1CCOCC1)N1CC(=O)N2[C@H](CO)[C@@H](c3ccc(Br)cc3)[C@@H]2C1	n
COc1cccc(S(=O)(=O)N2CCCCN3[C@@H](CO)[C@@H](c4ccc(-c5cccnc5)cc4)[C@@H]3C2)c1	-6.3
OC[C@H]1[C@H](c2ccc(-c3ccccc3)cc2)[C@H]2CN(Cc3ccccn3)CCCCN21	n
O=C(c1cnccn1)N1CC(=O)N2[C@H](C1)[C@H](c1ccc(-c3cccc(F)c3)cc1)[C@@H]2CO	n
C/C=C/c1ccc([C@H]2[C@H](CO)N3C(=O)CN(C(=O)c4ccncc4)C[C@@H]23)cc1	n
COc1ccccc1-c1ccccc1[C@H]1[C@@H](C#N)N(C(=O)CN(C)C)[C@@H]1CO	n
CCN(C[C@H]1N[C@@H](CO)[C@@H]1c1ccc(C2=CCCC2)cc1)C(=O)c1ccncc1	n
CN(C)CC(=O)N1[C@H](C#N)[C@@H](c2ccc(/C=C/c3ccccc3)cc2)[C@H]1CO	-5.4
COc1ccc(S(=O)(=O)N2[C@@H]3CNC[C@H]2C3c2ccc(-c3cccc(OC)c3)cc2)cc1 (stereo not given in full)	n
COc1ccccc1-c1ccccc1[C@@H]1[C@H](C#N)N(C(=O)C2CCC2)[C@H]1CO	n
O=C(CC1CC1)N1CC(=O)N2[C@H](C1)[C@H](c1ccc(-c3cccnc3)cc1)[C@@H]2CO	n
COc1cccc(-c2ccc([C@@H]3[C@H](CO)N4C(=O)CN(C(=O)c5ccncc5)C[C@@H]34)cc2)c1	n
SMILES	IDE exosite FP
O=C(c1cnccn1)N1CC(=O)N2[C@H](CO)[C@@H](c3ccc(-c4ccc(F)cc4)cc3)[C@H]2C1	n
CO[C@@H]1CN(C)C(=O)c2cc(NC(C)=O)ccc2OC[C@H](C)N(Cc2ccncc2)C[C@@H]1C	n
Cc1cccc(-c2ccc([C@@H]3[C@@H](CO)N4C(=O)CN(C(=O)Cc5ccccn5)C[C@@H]34)cc2)c1	-11.8
COc1ccc(-c2ccc([C@@H]3[C@@H](CO)N4C(=O)CN(Cc5ccc(C)cc5)C[C@H]34)cc2)cc1	n
C[C@@H]1CN([C@H](C)CO)C(=O)c2cc(/C=C/c3ccccc3)cnc2O[C@@H]1CN(C)S(=O)(=O)c1ccccc1F	n
Cc1cccc(-c2ccc([C@H]3[C@H](CO)N4C(=O)CN(C(=O)c5cnccn5)C[C@@H]34)cc2)c1	-13.8
N#C[C@H]1[C@@H](c2ccc(C#Cc3ccccc3F)cc2)[C@@H](CO)N1C(=O)C1CCCCC1	n
Cc1cccc(-c2ccc([C@H]3[C@H]4CN(C(=O)Cc5ccccn5)CC(=O)N4[C@H]3CO)cc2)c1	-4.49
CC(C)C#Cc1ccc([C@@H]2[C@H](CO)N3C(=O)CN(C(=O)Cc4cccnc4)C[C@@H]23)cc1	n
O=C(Nc1cccc(F)c1)N1CCCCN2[C@H](CO)[C@H](c3ccc(C#Cc4cccnc4)cc3)[C@@H]2C1	n
COc1cccc(C(=O)Nc2ccc3c(c2)OC[C@@H](C)N(CCc2ccccc2)C[C@H](C)[C@@H](OC)CN(C)C3=O)c1	n
CO[C@H]1CN(C)C(=O)c2ccc(NS(=O)(=O)CC(F)(F)F)cc2OC[C@@H](C)N(Cc2nccs2)C[C@H]1C	n
O=C(C1CCC1)N1CC(=O)N2[C@H](C1)[C@@H](c1ccc(C#CCc3ccccc3)cc1)[C@@H]2CO	n
N#C[C@H]1[C@@H](c2ccccc2C2=CCCC2)[C@H](CO)N1S(=O)(=O)c1cccc(F)c1	n
C/C=C/c1ccc(C2[C@@H]3CN(S(=O)(=O)c4ccccc4)C[C@H]2N3)cc1 (stereo not given in full)	n
CN(C[C@@H]1[C@H](c2ccccc2)[C@H](CO)N1Cc1ccccn1)S(C)(=O)=O	n
COc1ccc2c3c([nH]c2c1)[C@H](CO)N(C(C)=O)CC31CCN(C(=O)Nc2ccc(F)cc2F)CC1	n
CO[C@H]1CC[C@@H]2CCN(C)C(=O)[C@H](C)CN(C)C(=O)c3cc(C#N)ccc3OC[C@H]1O2	n
CN(C)C(=O)c1cccc(-c2ccc([C@H]3[C@@H](CO)N4CCCCN(CC5CCOCC5)C[C@@H]34)cc2)c1	n
COCC#Cc1ccc([C@H]2[C@@H](CO)N3C(=O)CN(C(=O)C4CC4)C[C@H]23)cc1	n
C/C=C/c1ccc([C@H]2[C@@H](C#N)N(C(=O)Cc3ccccn3)[C@H]2CO)cc1	n
COc1cccc(-c2ccc([C@@H]3[C@@H](CO)N4CCCCN(C(=O)c5ccc6c(c5)OCO6)C[C@@H]34)cc2)c1	n
CN1c2ccc(Br)cc2[C@@H]2[C@@H](CCN2C(=O)CN2CCOCC2)[C@H]1CO	n
COC(=O)C[C@@H]1CC[C@@H]2[C@@H](COc3ccc(NC(=O)Nc4cccc(C#N)c4)cc3C(=O)N2C)O1	n
N#C[C@H]1[C@@H](c2ccc(-c3ccccc3F)cc2)[C@@H](CO)N1C(=O)c1ccccn1	n
SMILES	IDE exosite FP
Cc1ccccc1S(=O)(=O)N1[C@H](CO)[C@@H](c2ccc(-c3ccc(F)cc3)cc2)[C@@H]1C#N	n
CCS(=O)(=O)N1CCC2(CC1)CN(C(=O)c1cccc(F)c1)[C@@H](CO)c1c2c2ccc(OC)cc2n1C	n
N#C[C@H]1[C@@H](c2ccccc2)[C@H](CO)N1S(=O)(=O)c1ccc(F)cc1	n
COc1ccccc1-c1ccc([C@@H]2[C@@H](C#N)N(C(=O)NC3CCCCC3)[C@@H]2CO)cc1	-10.5
O=C(NC1CCCCC1)N1CC(=O)N2[C@H](CO)[C@@H](c3ccc(/C=C/c4ccccc4)cc3)[C@@H]2C1	-3.6
COc1cccc(-c2ccc3c(c2)[C@@H]2[C@@H](CCN2S(=O)(=O)c2ccccc2F)[C@H](CO)N3)c1	n
CC(C)NC(=O)N1CCCCN2[C@@H](CO)[C@@H](c3ccc(Br)cc3)[C@@H]2C1	n
O=C(CC1CC1)N1CC(=O)N2[C@@H](CO)[C@H](c3ccc(C#Cc4ccccc4)cc3)[C@@H]2C1	-11.2
O=C(c1ccccc1)N1CC(=O)N2[C@H](CO)[C@H](c3ccc(/C=C/c4ccccc4)cc3)[C@H]2C1	-8.4
